Results: the supplement of paper PMC6555819

How the values were obtained:
Experiment in all cases: PBM binding z-score (relative to random genomic background probes); higher = stronger binding; sequences stand for … in GC…GCGATTGACAGCGTAGAATGAAGG
[1] = test system: RARb homodimer (NR concentration 270 nM)
Summary of the method: (§1)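 Antibodies against each partner of ligand-free nuclear receptor dimers (one per run) detected binding on custom Agilent 4×180K protein-binding microarrays after 1 h incubation. The double-stranded probes had 34-nt variable regions carrying direct-repeat seeds, single-nucleotide variants, half-site ablations and random human genomic background sequences. Binding z-scores, from regression-normalized fluorescence, use the random background probes as reference.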

[2] = test system: RARg:RXRa (NR concentration 270 nM, RXRa partner concentration 90 nM)
Summary of the method: as §1

[3] = test system: RARg homodimer (NR concentration 270 nM)
Summary of the method: as §1

[4] = test system: RXRa DBDmut IVT, anti-RXR (DBD mutation: RXRa K156A/R161A, NR concentration 90 nM)
Summary of the method: as §1

[5] = test system: RXRa homodimer (NR concentration 180 nM)
Summary of the method: as §1

[6] = test system: THRa:RXRa (NR concentration 90 nM, RXRa partner concentration 90 nM)
Summary of the method: as §1

[7] = test system: THRa homodimer (NR concentration 90 nM)
Summary of the method: as §1

[8] = test system: VDR homodimer (NR concentration 270 nM)
Summary of the method: as §1

## GTTAGTTGGTCAGTAAAAGGTCACACACCGGTCG
[1]
  PBM binding z-score: 5.25
[2]
  PBM binding z-score: 5.67
[3]
  PBM binding z-score: 5.37
[4]
  PBM binding z-score: 1.14
[5]
  PBM binding z-score: 6.08
[6]
  PBM binding z-score: 3.68
[7]
  PBM binding z-score: 2.18
[8]
  PBM binding z-score: 2.3

## ATCTCTAGGTAACGATAGTTCAGTGAATGCAAAT
[1]
  PBM binding z-score: 0.983
[2]
  PBM binding z-score: 0.601
[3]
  PBM binding z-score: 0.702
[4]
  PBM binding z-score: -0.137
[5]
  PBM binding z-score: 0.128
[6]
  PBM binding z-score: 0.928
[7]
  PBM binding z-score: 0.354
[8]
  PBM binding z-score: 0.517

## ATACCAAGGTGATAGTGAGGTCGTTGATACTAAC
[1]
  PBM binding z-score: 1.84
[2]
  PBM binding z-score: 2.12
[3]
  PBM binding z-score: 0.961
[4]
  PBM binding z-score: 0.897
[5]
  PBM binding z-score: 1.84
[6]
  PBM binding z-score: 3.3
[7]
  PBM binding z-score: 2.49
[8]
  PBM binding z-score: 3.15

## ATATGTAGGTTAACGGTCATTCAGGTTGGTTCGC
[1]
  PBM binding z-score: 2.72
[2]
  PBM binding z-score: 2.13
[3]
  PBM binding z-score: 2
[4]
  PBM binding z-score: 1.34
[5]
  PBM binding z-score: 1.88
[6]
  PBM binding z-score: 1.62
[7]
  PBM binding z-score: 0.747
[8]
  PBM binding z-score: 1.84

## CCGACTGGGGCATAAGGTTACCACAAGCCAGCCC
[1]
  PBM binding z-score: 1.92
[2]
  PBM binding z-score: 1.8
[3]
  PBM binding z-score: 1.2
[4]
  PBM binding z-score: -0.196
[5]
  PBM binding z-score: 1.32
[6]
  PBM binding z-score: 2.04
[7]
  PBM binding z-score: 1.37
[8]
  PBM binding z-score: 0.195

## ACTGACGGGTCAACGAGGTTATAGCACGCGTATA
[1]
  PBM binding z-score: 3.27
[2]
  PBM binding z-score: 4.88
[3]
  PBM binding z-score: 4.97
[4]
  PBM binding z-score: 1.69
[5]
  PBM binding z-score: 5.11
[6]
  PBM binding z-score: 3.63
[7]
  PBM binding z-score: 0.781
[8]
  PBM binding z-score: 3.7

## ATTATTAGTTGACTTAGGGCAACCGATACGACGC
[1]
  PBM binding z-score: 1.41
[2]
  PBM binding z-score: 1.11
[3]
  PBM binding z-score: 1.23
[4]
  PBM binding z-score: 0.507
[5]
  PBM binding z-score: 0.918
[6]
  PBM binding z-score: 1.65
[7]
  PBM binding z-score: 1.03
[8]
  PBM binding z-score: 1.41

## TCCCGGAGGACACGAAGGTCAGAGCTTTCCAGAG
[1]
  PBM binding z-score: 3.55
[2]
  PBM binding z-score: 3.07
[3]
  PBM binding z-score: 3.74
[4]
  PBM binding z-score: 0.527
[5]
  PBM binding z-score: 1.59
[6]
  PBM binding z-score: 2.83
[7]
  PBM binding z-score: 1.17
[8]
  PBM binding z-score: 1.11

## CCTATTAGTTGACCATATGGGCAACCGAAGCTCG
[1]
  PBM binding z-score: 0.53
[2]
  PBM binding z-score: 0.405
[3]
  PBM binding z-score: 0.481
[4]
  PBM binding z-score: 0.486
[5]
  PBM binding z-score: 0.208
[6]
  PBM binding z-score: 0.00602
[7]
  PBM binding z-score: 0.303
[8]
  PBM binding z-score: 0.527

## CCCGACAGGTGAAAGGTAACTCAGTCTGGTACGC
[1]
  PBM binding z-score: 0.903
[2]
  PBM binding z-score: 1.26
[3]
  PBM binding z-score: 0.581
[4]
  PBM binding z-score: -0.307
[5]
  PBM binding z-score: 2.02
[6]
  PBM binding z-score: 1.09
[7]
  PBM binding z-score: 0.506
[8]
  PBM binding z-score: -0.0778

## AGAACGAGGGCACGCTGAGTTGATAGCGGAGTAG
[1]
  PBM binding z-score: 1.17
[2]
  PBM binding z-score: 1.85
[3]
  PBM binding z-score: 2.56
[4]
  PBM binding z-score: 1.97
[5]
  PBM binding z-score: 1.26
[6]
  PBM binding z-score: 1.86
[7]
  PBM binding z-score: 0.248
[8]
  PBM binding z-score: 2.34

## GCTAGCAGGTCATTTGGGTCACTCAATGACGGGC
[1]
  PBM binding z-score: 3.52
[2]
  PBM binding z-score: 4.5
[3]
  PBM binding z-score: 4.38
[4]
  PBM binding z-score: 2.82
[5]
  PBM binding z-score: 4.23
[6]
  PBM binding z-score: 3.74
[7]
  PBM binding z-score: 1.48
[8]
  PBM binding z-score: 3.25

## GGAACGCGGGCAAGTTGATAGCAGAGTTTGATGG
[1]
  PBM binding z-score: -0.349
[2]
  PBM binding z-score: -0.36
[3]
  PBM binding z-score: -0.0011
[4]
  PBM binding z-score: 0.0062
[5]
  PBM binding z-score: -0.242
[6]
  PBM binding z-score: -0.844
[7]
  PBM binding z-score: -0.922
[8]
  PBM binding z-score: -0.495
